RGS12 GoLoco inh: qHTS Assay for Inhibitors of RGS12 GoLoco Motif Activity (Red Fluorophore) | Potency, µM (top dose mostly 61.6 µM), for inactives: at the top dose activity, negative = inhibition, usual class: inhibitors | Guanine nucleotide-binding protein G(i) subunit alpha-1 (Homo sapiens), P63096 | Gai1:RGS12 GoLoco peptide FP, rhodamine, 10 min | 230,000 compounds, 0.44% hits; active = well fitted inhibition curve with a large enough effect, not every such curve was filed as active; inactive = no such curve, though single readings can be large or run the other way; also: nearly all actives have a fitted effect of over 30% in size
Target sequence (P63096 whole entry, looked up): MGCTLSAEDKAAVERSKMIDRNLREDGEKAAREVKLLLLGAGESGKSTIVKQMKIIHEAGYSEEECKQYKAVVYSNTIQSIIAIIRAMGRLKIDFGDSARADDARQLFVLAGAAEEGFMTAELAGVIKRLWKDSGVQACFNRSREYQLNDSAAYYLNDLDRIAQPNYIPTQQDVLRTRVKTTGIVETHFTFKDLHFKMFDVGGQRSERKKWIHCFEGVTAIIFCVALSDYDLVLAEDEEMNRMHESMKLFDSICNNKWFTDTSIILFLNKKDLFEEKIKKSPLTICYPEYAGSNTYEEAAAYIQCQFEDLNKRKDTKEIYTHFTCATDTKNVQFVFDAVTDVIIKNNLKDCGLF
TR SRC2 fluor cs: Total Fluorescence Counterscreen for Inhibitors of the Interaction of Thyroid Hormone Receptor and Steroid Receptor Coregulator 2. TRb/SRC2 Texas Red total fluorescence interference. Potency, µM (doses to about 106 µM), inactives show top-dose fluorescence change, negative = quenching. 280,000 compounds, 0.29% hits; active = well fitted curve in either direction with a large enough effect; inconclusive = small, poorly fitted or top-dose-only effect
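Human TRβ ligand-binding domain (0.6 uM) and Texas Red SRC2 peptide (20 nM) in Tris buffer with 1 uM T3 and 5% DMSO were incubated with pinned compound for 5 hr at ambient temperature. Total fluorescence was computed as S + 2P (555/632 nm).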
Tau fluor cs: Counterscreen qHTS for Inhibitors of Tau Fibril Formation, Fluorescence Polarization; tau K18 P301L Alexa594 fluorescence, heparin fibrillization; Potency, µM (highest dose often 57.7 µM), for inactives: at the highest dose activity change, negative = decrease; 280,000 compounds, 0.93% hits; AID 1463, 2008; also: nearly all actives have a fitted effect of over 55% in size
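Human K18 P301L tau (15 uM unlabeled plus 0.24 uM Alexa 594-labeled, final) in 100 mM sodium acetate pH 7 was mixed with compound and 20 uM heparin and incubated 6 hr at 37 C.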
TRb-SRC2 inh: qHTS for Inhibitors of the Interaction of Thyroid Hormone Receptor and Steroid Receptor Coregulator 2. Thyroid hormone receptor beta (Homo sapiens), P10828. 280,000 compounds, 0.065% hits. TRbeta-SRC2 peptide binding, fluorescence polarization; receptor liganded with 1 µM T3. Potency, µM (top dose mostly 106 µM), without a hit: at the highest dose activity change, negative = inhibition, usual class: inhibitors;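 also: plate controls were bound peptide for no effect and peptide without receptor for full effect; nearly all actives have a fitted effect of over 50% in size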
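A fluorescence polarization screen tested compounds at multiple concentrations against complex formation between 0.6 uM TRb ligand-binding domain and 20 nM Texas Red SRC2 peptide, with 1 uM T3 present; readout after 5 hr.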
Tau fibril FP: qHTS for Inhibitors of Tau Fibril Formation, Fluorescence Polarization; Microtubule-associated protein tau (Homo sapiens), P10636; K18 P301L tau heparin fibrillization, Alexa594 FP, 6 h; Potency, µM (titrated, usually from 57.7 µM), inactives show top-dose activity, negative = inhibition, most hits filed as inhibitors; 280,000 compounds, 0.39% hits; also: nearly all actives have a fitted effect of over 55% in size
Target sequence (P10636 561-689 P618L limits assumed): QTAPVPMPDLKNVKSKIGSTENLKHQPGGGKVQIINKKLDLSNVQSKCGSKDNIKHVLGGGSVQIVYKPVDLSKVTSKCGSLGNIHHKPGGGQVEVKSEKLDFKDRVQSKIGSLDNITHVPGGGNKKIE
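Human K18 P301L fragment (15 uM unlabeled plus 0.24 uM Alexa 594-labeled) in 100 mM sodium acetate pH 7 with compound, aggregation induced by 20 uM heparin for 6 hr at 37 C. ThT (30 uM) added for 1 hr, then Alexa 594 FP read.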
Tau ThT inhib: qHTS for Inhibitors of Tau Fibril Formation, Thioflavin T Binding | 270,000 compounds, 2.1% hits | Potency, µM (titrated, usually from 57.4 µM), inactives show top-dose activity, negative = inhibition, hits mostly inhibitors | recombinant tau K18 P301L, heparin-induced fibrillization, ThT fluorescence | AID 1460, 2008 | Microtubule-associated protein tau (Homo sapiens), P10636; also: nearly all actives have a fitted effect of over 55% in size
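Fibril formation assay: tau K18 P301L at 15 uM with trace Alexa 594 label, heparin inducer 20 uM, pH 7 sodium acetate buffer, 37 C for 6 hr; endpoint ThT signal.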
* hit, by the source's call; [ ] = another dose, or the depositor's remark. The list is not random: actives were taken first. Their share in the collection is about 3.2%. Unless noted, calls follow the shape of the dose curve; as a rule, active = well fitted curve in the direction sought with a large enough effect; inconclusive = small, poorly fitted or top-dose-only effect, or another doubt; inactive = no such curve, though single readings can be large; an effect the other way counts as inactive or inconclusive. Unless noted, % is scaled to controls: 0 for no effect and ±100 for the full control effect; potency is read from the fitted curve at half-maximal effect.

Screening CCCn1c2ccccc2c2cnn(CC(=O)Nc3cc(C)c(Cl)cc3OC)c(=O)c21 returned TR SRC2 fluor cs 20µM*[quencher], Tau fluor cs -8%, TRb-SRC2 inh -4%, Tau fibril FP 2% and Tau ThT inhib -3%.
Screening C/C(CC(=O)N1CCN(C=O)CC1)=N\NC(=O)c1cc2ccccc2cc1O returned RGS12 GoLoco inh 14%, TR SRC2 fluor cs 45µM*[quencher], Tau fluor cs inconclusive, TRb-SRC2 inh 30%, Tau fibril FP inconclusive and Tau ThT inhib 25µM*.
CCN1CCC(O)([C@H](C(=O)O)c2ccccc2)CC1 was read as RGS12 GoLoco inh 5%[14.2 µM].
For COc1cc(/C=C/c2nc(C#N)c(NC(C)c3ccccc3)o2)cc(OC)c1OC (configuration not stated) the results were TR SRC2 fluor cs -6%, Tau fluor cs inconclusive, TRb-SRC2 inh 0%, Tau fibril FP 15% and Tau ThT inhib inconclusive.
CCOc1ccc(CCNC(=O)Cn2c(C)c3cnn(-c4ccccc4)c(=O)c3c2C)cc1 was read as TR SRC2 fluor cs -2%, Tau fluor cs -8%, TRb-SRC2 inh 2%, Tau fibril FP 3% and Tau ThT inhib -3%.
Screening O=C(CSc1nc(Nc2ccccc2)nc(N2CCOCC2)n1)Nc1ccc([N+](=O)[O-])cc1 returned RGS12 GoLoco inh 9%, TR SRC2 fluor cs 1%, Tau fluor cs 13µM*[quencher], TRb-SRC2 inh 5%, Tau fibril FP inconclusive and Tau ThT inhib inconclusive.
Screening Cc1nc(SCC(=O)c2cccc([N+](=O)[O-])c2)n[nH]1 returned RGS12 GoLoco inh 0%, TR SRC2 fluor cs 2%, Tau fluor cs -28%, TRb-SRC2 inh 3%, Tau fibril FP inconclusive and Tau ThT inhib 40µM*.
For CN(C)CCCc1c2ccccc2nc2ccc(Cl)cc12 the results were RGS12 GoLoco inh 5%[14.2 µM].
Screening COc1ccc(-c2nc(SCC(=O)NCc3nc4ccccc4n3C)n3[nH]c(=O)cc3n2)cc1 returned TR SRC2 fluor cs -1%, Tau fluor cs -13%, TRb-SRC2 inh 5%, Tau fibril FP -8% and Tau ThT inhib -14%.
Screening COC(=O)C1=C(C(=O)OC)SC(=C2C(=S)C(C)(C)N(C(=O)C(C)C)c3ccccc32)S1 returned RGS12 GoLoco inh 5%, TR SRC2 fluor cs -1%, Tau fluor cs inconclusive, TRb-SRC2 inh 0%, Tau fibril FP inconclusive and Tau ThT inhib 1µM*.
For Oc1[nH]c2ccccc2c1N=NC(=S)N1CCOCC1 the results were RGS12 GoLoco inh -3%, TR SRC2 fluor cs -3%, Tau fluor cs -18%, TRb-SRC2 inh -8%, Tau fibril FP -11% and Tau ThT inhib 8.9µM*.
For CC1=CC(=C(C#N)c2nc3ccccc3s2)C=C(C)N1CC1CCCO1 (configuration not stated) the results were RGS12 GoLoco inh 10%, TR SRC2 fluor cs -7%, Tau fluor cs 7.9µM*[quencher], TRb-SRC2 inh 4%, Tau fibril FP inconclusive and Tau ThT inhib inconclusive.
O=C(Nc1cccc(-c2nc3ccccc3s2)c1)c1cccs1 was read as RGS12 GoLoco inh 6%, TR SRC2 fluor cs -3%, Tau fluor cs inconclusive, TRb-SRC2 inh 5%, Tau fibril FP 22µM* and Tau ThT inhib inconclusive.

Screening data (PubChem BioAssay)
